Source: PubChem BioAssay (EPA / NIEHS)
Inconclusive results are not listed. Active and inactive are the calls of the source. The calls were made as follows: active = hit-call score of the fitted dose curve at least 0.9, where 1 is the maximum; inconclusive = response in the unintended direction; inactive = score below 0.9.

Tests used:
[1] = biological target: Cellular tumor antigen p53 (Homo sapiens) (UniProt P04637); experiment: TOX21_p53_BLA_p2_ratio: Tox21 HCT-116 p53 Agonism Beta-lactamase Assay, Ratio, Phase 2 (AID 2283592)
Sequence of Cellular tumor antigen p53 (Homo sapiens) (P04637 whole entry, looked up): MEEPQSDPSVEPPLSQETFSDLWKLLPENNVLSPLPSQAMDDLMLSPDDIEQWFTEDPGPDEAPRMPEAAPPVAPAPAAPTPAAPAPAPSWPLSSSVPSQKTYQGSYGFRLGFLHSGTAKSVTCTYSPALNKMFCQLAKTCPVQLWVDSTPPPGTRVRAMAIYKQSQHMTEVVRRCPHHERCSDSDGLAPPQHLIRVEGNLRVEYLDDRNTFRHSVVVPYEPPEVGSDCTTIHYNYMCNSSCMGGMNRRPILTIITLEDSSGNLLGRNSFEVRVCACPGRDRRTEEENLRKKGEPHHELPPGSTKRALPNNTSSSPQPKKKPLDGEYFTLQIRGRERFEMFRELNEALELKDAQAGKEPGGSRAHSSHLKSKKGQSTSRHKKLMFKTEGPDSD
Summary of the method: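 Cleaved-to-uncleaved substrate ratio (460 vs 530 nm) measured in HCT116 cells with an inducible beta-lactamase reporter linked to p53 activity. Compounds incubated 16 h at 37C before 2 h room-temperature CCF4-AM loading.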

[2] = TOX21_p53_BLA_p3_viability: Viability Assessment in the Tox21 HCT-116 p53 Agonism Beta-lactamase Assay, Phase 3 (AID 2283593);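 also: cells exposed to compound for 16 h before reading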
Summary of the method: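 HCT-116 cells (4000/well) rested 5 h at 37C, then got DMSO compounds by pin tool (217-fold dilution) for 16 h at 37C, 5% CO2. After the bla read, CellTiter-Glo was added and luminescence read at 30 min, room temperature.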

[3] = biological target: Cellular tumor antigen p53 (Homo sapiens) (UniProt P04637); experiment: TOX21_p53_BLA_p3_ratio: Tox21 HCT-116 p53 Agonism Beta-lactamase Assay, Ratio, Phase 3 (AID 2283596)
Summary of the method: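 Cells were seeded at 4000/well, rested 5 h at 37C, then dosed with DMSO compound solutions (217-fold dilution) for 16 h. CCF4-AM substrate was loaded for 2 h at room temperature, and the 460/530 nm emission ratio was fitted for gain of signal versus DMSO.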

[4] = TOX21_p53_BLA_p4_viability: Viability Assessment in the Tox21 HCT-116 p53 Agonism Beta-lactamase Assay, Phase 4 (AID 2283597);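 also: hits lower the luminescence signal meaning cytotoxicity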
Summary of the method: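 Viability is taken as cellular ATP: after 16 h compound exposure of HCT116 cells and a 2 h room-temperature CCF4-AM substrate step, CellTiter-Glo reagent is added and luminescence is measured 30 min later.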

[5] = biological target: Cellular tumor antigen p53 (Homo sapiens) (UniProt P04637); experiment: TOX21_p53_BLA_p5_ratio: Tox21 HCT-116 p53 Agonism Beta-lactamase Assay, Ratio, Phase 5 (AID 2283599)
Summary of the method: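 HCT-116 cells carrying a p53-inducible beta-lactamase reporter were seeded at 4000 cells/well and dosed after 5 h with compound in DMSO (217-fold dilution). After 16 h at 37C, CCF4-AM substrate was added for 2 h, and the 460/530 nm emission ratio was scored as gain-of-signal versus DMSO.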

[6] = biological target: Cellular tumor antigen p53 (Homo sapiens) (UniProt P04637); experiment: TOX21_p53_BLA_p4_ratio: Tox21 HCT-116 p53 Agonism Beta-lactamase Assay, Ratio, Phase 4 (AID 2283601)
Summary of the method: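 HCT116 cells carrying an inducible beta-lactamase reporter were plated at 4000 cells/well, rested 5 h, then exposed to compounds in DMSO (217-fold dilution) for 16 h at 37C. CCF4-AM substrate was loaded 2 h at room temperature; 460/530 nm emission ratio scored gain-of-signal versus DMSO.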

[7] = TOX21_p53_BLA_p5_viability: Viability Assessment in the Tox21 HCT-116 p53 Agonism Beta-lactamase Assay, Phase 5 (AID 2283600)
Summary of the method: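 Viability is taken from cellular ATP content, measured by luciferase luminescence in the same wells after the beta-lactamase ratio read. Cells are seeded at 4000 per well and exposed to DMSO-dissolved compounds, diluted 217-fold, for 16 h.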

Measured: outcome

Cc1cc(C2CCCCC2)n(O)c(=O)c1
not listed: [7]
inactive: all other assays above

NCCCC[C@H](N[C@@H](CCc1ccccc1)C(=O)O)C(=O)N1CCC[C@H]1C(=O)O
not listed: [5]
inactive: all other assays above

CS(=O)(=O)Nc1cc2occ(NC=O)c(=O)c2cc1Oc1ccccc1
not listed: [5] | [6]
inactive: all other assays above
